Data from PubChem BioAssay (NCATS).
Values joined by “and” are separate entries in the source; they are usually repeats but may differ in a detail not shown here. Equal entries are not always repeated. Results filed as inconclusive are left out. Where a call stands in place of a potency, no number is given. Active and inactive are the calls of the source. Unless noted, calls come from the whole dose curve; as a rule, active = well fitted curve in the direction sought with a large enough effect; inconclusive = small, poorly fitted or top-dose-only effect, or another doubt; inactive = no such curve, though single readings can be large; an effect the other way counts as inactive or inconclusive.

Columns and labels:
[1] = Primary qHTS for inhibitors of nuclear receptor binding SET domain protein 2 (NSD2) in an isogenic RCH-ACV NSD2 p.E1099K mutant (9B) (AID 1645876); note: potency is the fitted concentration of half-maximal effect; nearly all actives have a fitted effect of over 70% in size
[2] = Primary qHTS for inhibitors of nuclear receptor binding SET domain protein 2 (NSD2) in an RCH-ACV wild type WT cells (2C) (AID 1645877); note: potency is the fitted concentration of half-maximal effect; nearly all actives have a fitted effect of over 70% in size
[3] = biological target: Glutathione peroxidase 1 (Homo sapiens) (UniProt P07203); assay: Primary qHTS Assay for Inhibitors of Recombinant Selenoprotein Glutathione Peroxidase 1 (GPX1) (AID 1845191); note: nearly all actives have a fitted effect of over 65% in size
Procedure, shortened: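 GPX1 10 nM, GR 100 nM, GSH 1 mM, NADPH 0.5 mM, CHP 0.5 mM (final). 30-min cpd preincubation, RT. Ex340/Em450 read t=0, t=15 min.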

[4] = biological target: Phospholipid hydroperoxide glutathione peroxidase GPX4 (Homo sapiens) (UniProt P36969); assay: Primary qHTS Assay for Inhibitors of Recombinant Selenoprotein Glutathione Peroxidase 4 (GPX4) (AID 1845192); details: outcome: dose series up to 50 µM unless noted; note: nearly all actives have a fitted effect of over 65% in size
Procedure, shortened: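 qHTS, GR-coupled: GPX4 200 nM + cpd 30 min RT → GSH 1 mM, NADPH 0.5 mM, GR 100 nM → CHP 0.5 mM start; fluor 340/450 at t0 and t15 min; no-enzyme wells as control.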

[5] = qHTS drug screen for cell cycle checkpoint inhibitors in PARPi-resistant BRCA-mutant ovarian cancer cell lines. (AID 1963452; calls by dose curve); details: PEO1/OlaR viability, CellTiter-Glo luminescence, 96 h, stronger effect = lower value
Procedure, shortened: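 PEO1, PEO4 and PEO1/OlaR ovarian cancer cells, 600 per well, exposed 96 h at 37C to a dilution series. Viability read by CellTiter-Glo luminescence, normalized to DMSO and empty wells; activity summarized as Z-AUC.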

[6] = qHTS assay to identify inhibitors of the type 1 interferon - major histocompatibility complex class I in skeletal muscle: Counter screen cell viability and HiBit confirmation (AID 1347412); details: iHSKM muscle cells + IFN-b, HiBiT or CellTiter-Glo, 24 h, Viability; for activity change, negative = inhibition: at 45.9 µM (top of the series); note: potency is the fitted concentration of half-maximal effect; for all read-outs here: nearly all actives have a fitted effect of over 60% in size
Procedure, shortened: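 Luminescence read-out: Nano-Glo HiBiT lytic signal from C-terminally HiBiT-tagged HLA-B in CRISPR-edited human myoblasts, plus CellTiter Glo ATP as viability counter screen. IFN-beta 4.0 ng/ml; 24 hrs treatment at 37 C, 5% CO2.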

[7] = Validation of Assay for Modulators of Lamin A Splicing (AID 1459; active = well fitted curve in the direction sought with a large enough effect in the signal ratio; the % refers to the signal ratio;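 note: cells exposed to compound for two days before reading; ratio rise marks activators and ratio drop marks inhibitors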)
Procedure, shortened: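 HeLa S3 lamin A-EGFP/DsRed2 stable clone, 600 cells/well, Opti-MEM 2% FBS; compounds by pin tool; 48 hrs, 37 °C/5% CO2; Acumen 488 nm scan, objects 10-100 um; GFP/RFP intensity ratio.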

[8] = qHTS Assay for Lipid Storage Modulators (AID 1519; calls by dose curve); details: Drosophila S3 cells, BODIPY lipid droplet/cell ratio, laser cytometry, cells loaded with oleic acid; for activity change, negative = inhibition: at 57.5 µM (top of the series)
Procedure, shortened: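 Cells seeded at 5,000 per well were treated with compounds over a concentration series and loaded with oleic acid (400 uM, as added). Lipid droplet fluorescence (488 nm excitation, 500-530 nm channel) was read by laser-scanning cytometry and normalized to 20 uM Triacsin C.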

[9] = biological target: DNA repair nuclease/redox regulator APEX1 (Homo sapiens) (UniProt P27695); assay: qHTS Validation Assay for Inhibitors of the Human Apurinic/apyrimidinic Endonuclease 1 (APE1) (AID 1705;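 note: TAMRA fluorescence gain over two minutes as APE1 cuts a quenched THF abasic duplex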)
Procedure, shortened: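 qHTS, 1536-well. APE1 + cpd 15 min RT → 50 nM TAMRA/BHQ-2 THF-abasic dsDNA substrate → kinetic fluorescence, 3 reads/60 s; delta(read3−read1) = reaction progress. No-enzyme buffer = negative control.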

[10] = Counterscreen for APE1 Inhibitors: Fluorescent Dye Displacement Validation Assay (AID 1707)
Procedure, shortened: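 Loss of Thiazole Orange fluorescence marks promiscuous DNA binders. The dye (250 nM) is mixed with 50 nM abasic-site dsDNA in pH7.5 Tris buffer containing MgCl2, then compounds are added and emission is read once.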

[11] = biological target: Endonuclease 4 (Escherichia coli (strain K12)) (UniProt P0A6C1); assay: Counterscreen for APE1 Inhibitors: qHTS Validation Assay for Inhibitors of Endonuclease IV (AID 1708)
Procedure, shortened: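 Enzyme (2 nM) + compound, 15 min RT; add 50 nM TAMRA/BHQ-2 THF-site dsDNA; kinetic read ex525/em598, 3 reads/60 s; activity = read 3 − read 1. Buffer Tris pH 7.5, 50 mM NaCl, 2 mM MgCl2, DTT, Tween-20.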

[12] = qHTS for differential inhibitors of proliferation of Plasmodium falciparum line Dd2 (AID 1882); details: Potency: Plasmodium falciparum Dd2 proliferation inhibition; note: nearly all actives have a fitted effect of over 65% in size
Procedure, shortened: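 SYBR Green DNA fluorescence (ex 485, em 535 nm) after overnight lysis quantifies parasite growth; compound exposure lasted 72 h at 37 C on infected red cells at 2.5% hematocrit, 0.3% parasitemia (final). Artemisinin 0.29 uM and vehicle wells define normalization.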

[13] = biological target: ATP-dependent DNA helicase Q1 (Homo sapiens) (UniProt P46063); assay: qHTS Validation Assay for Inhibitors of RecQ-Like Dna Helicase 1 (RECQ1) (AID 2353)
Procedure, shortened: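 RECQ1T1 50 nM; forked duplex (20 bp + 30-nt ss tails) 200 nM, ATP 2 mM final; pH 8.0, 2 mM MgCl2, 2.5 ug/ml poly(dI-dC); 15 min compound preincubation; discontinuous kinetic read over 2 h at RT.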

[14] = Validation screen for small molecules that induce DNA re-replication in MCF 10A normal breast cells (AID 463097); note: nearly all actives have a fitted effect of over 60% in size
Procedure, shortened: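 Image-based qHTS: normal breast cells are incubated with compound for 48 hr, stained with Hoechst, and scanned for total nuclear fluorescence. Compounds raising the fraction of nuclei with elevated DNA content count as re-replication inducers.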

[15] = Quantitative high throughput screen for delayed death inhibitors of the malarial parasite plastid, 48 hour incubation (AID 488752); note: nearly all actives have a fitted effect of over 65% in size
Procedure, shortened: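 One-generation (48 h) growth assay: a decrease in luciferase signal from an integrated reporter in P. falciparum-infected red cells (0.1% parasitemia, 2% hematocrit) after compound exposure at 37 C indicates parasite inhibition.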

[16] = biological target: M-phase phosphoprotein 8 (Homo sapiens) (UniProt Q99549); assay: qHTS Validation Assay for Inhibitors for MPP8 Chromodomain Interactions with Methylated Histone Tails (AID 488949);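 note: 50 nM MPP8 with 50 nM peptide preformed then compounds added for 30 min; AlphaScreen signal from MPP8 chromodomain bound to biotinylated H3K9me3 peptide; top concentration of the series differs between compounds; nearly all actives have a fitted effect of over 55% in size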
Procedure, shortened: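 50 nM MPP8 + 50 nM b-H3K9me3 peptide, PBS pH 7.4/0.01% Tween-20, 30 min RT; + cpd 30 min RT; + AlphaScreen donor/Ni-chelate acceptor beads 10 ug/mL final, 30 min dark; luminescence read.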

[17] = biological target: Transient receptor potential cation channel subfamily V member 1 (Homo sapiens) (UniProt Q8NER1); assay: HTS Assay for Compounds that Act as Enhancers of the Vanilloid Receptor 1 (AID 488979)
Procedure, shortened: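 TRPV1-expressing cells loaded with Fluo-8 calcium dye; compounds added and calcium influx read kinetically for 3 min (agonist phase), then capsaicin at EC20 added and read 2 min more for enhancement. Fluorescence ex 480/em 520 nm.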

[18] = biological target: Galactokinase (Homo sapiens) (UniProt P51570); assay: qHTS Validation Assay for Inhibitors of Human Galactokinase (GALK) (AID 493189)
Procedure, shortened: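 5 nM GALK / 100 uM galactose / 35 uM ATP, 20 mM HEPES pH8.0, 5 mM MgCl2, 60 mM NaCl, 1 mM DTT, 0.01% BSA (final). RT 1 h; Kinase-Glo Plus luminescence.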

[19] = Validation screen for small molecules that induce DNA re-replication in SW480 colon adenocarcinoma cells (AID 504364)
Procedure, shortened: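 Image-based DNA content read-out: Hoechst stain 40 min, total nuclear fluorescence intensity (ex 405 nm, em 500-530 nm) after 48 h compound exposure of 250 SW480 cells/well at 37 C, 5% CO2, versus DMSO vehicle.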

[20] = measured here: PEO1 parental Z-AUC
[21] = measured here: cell count channel max response
[22] = measured here: lipid channel max response

Sequence of Phospholipid hydroperoxide glutathione peroxidase GPX4 (Homo sapiens) (P36969 whole entry, looked up): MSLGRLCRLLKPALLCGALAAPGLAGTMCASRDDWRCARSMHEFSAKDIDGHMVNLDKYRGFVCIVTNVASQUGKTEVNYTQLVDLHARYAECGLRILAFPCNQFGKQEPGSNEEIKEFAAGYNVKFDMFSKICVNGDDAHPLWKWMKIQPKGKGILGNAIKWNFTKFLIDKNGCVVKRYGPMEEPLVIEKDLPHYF
Sequence of Galactokinase (Homo sapiens) (P51570 whole entry, looked up): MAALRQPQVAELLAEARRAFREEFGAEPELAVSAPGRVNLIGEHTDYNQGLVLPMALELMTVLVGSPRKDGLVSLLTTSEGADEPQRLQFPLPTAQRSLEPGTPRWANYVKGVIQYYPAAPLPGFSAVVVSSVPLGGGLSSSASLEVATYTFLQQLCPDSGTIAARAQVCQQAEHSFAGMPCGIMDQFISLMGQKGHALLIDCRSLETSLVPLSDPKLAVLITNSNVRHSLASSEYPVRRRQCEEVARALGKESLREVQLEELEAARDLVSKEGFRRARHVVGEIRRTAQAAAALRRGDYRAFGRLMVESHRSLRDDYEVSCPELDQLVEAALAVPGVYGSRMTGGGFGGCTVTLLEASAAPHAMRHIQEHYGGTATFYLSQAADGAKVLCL
Sequence of M-phase phosphoprotein 8 (Homo sapiens) (Q99549 whole entry, looked up): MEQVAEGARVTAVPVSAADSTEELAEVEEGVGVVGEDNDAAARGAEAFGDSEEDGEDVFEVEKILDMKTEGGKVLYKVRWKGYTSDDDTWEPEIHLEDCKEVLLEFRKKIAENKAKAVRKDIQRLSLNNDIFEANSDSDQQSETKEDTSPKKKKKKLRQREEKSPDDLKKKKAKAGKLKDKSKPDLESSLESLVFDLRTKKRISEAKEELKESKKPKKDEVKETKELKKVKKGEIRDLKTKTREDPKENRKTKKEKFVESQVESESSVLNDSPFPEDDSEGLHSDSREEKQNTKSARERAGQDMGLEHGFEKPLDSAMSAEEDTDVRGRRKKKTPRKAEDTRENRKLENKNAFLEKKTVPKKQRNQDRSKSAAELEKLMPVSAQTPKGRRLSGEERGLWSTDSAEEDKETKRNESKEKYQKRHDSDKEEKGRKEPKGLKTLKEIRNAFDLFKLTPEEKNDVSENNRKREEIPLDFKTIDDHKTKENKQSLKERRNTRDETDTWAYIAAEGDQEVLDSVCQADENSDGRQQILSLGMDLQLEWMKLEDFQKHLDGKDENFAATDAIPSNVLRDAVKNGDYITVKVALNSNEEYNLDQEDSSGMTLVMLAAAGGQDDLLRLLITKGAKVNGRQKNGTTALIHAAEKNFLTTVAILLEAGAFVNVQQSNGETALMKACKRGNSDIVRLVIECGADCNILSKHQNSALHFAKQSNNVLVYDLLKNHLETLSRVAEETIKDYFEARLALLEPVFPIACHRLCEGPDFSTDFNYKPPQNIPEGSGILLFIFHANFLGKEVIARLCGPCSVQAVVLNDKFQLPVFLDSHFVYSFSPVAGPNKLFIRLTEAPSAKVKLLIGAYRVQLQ
Sequence of DNA repair nuclease/redox regulator APEX1 (Homo sapiens) (P27695 whole entry, looked up): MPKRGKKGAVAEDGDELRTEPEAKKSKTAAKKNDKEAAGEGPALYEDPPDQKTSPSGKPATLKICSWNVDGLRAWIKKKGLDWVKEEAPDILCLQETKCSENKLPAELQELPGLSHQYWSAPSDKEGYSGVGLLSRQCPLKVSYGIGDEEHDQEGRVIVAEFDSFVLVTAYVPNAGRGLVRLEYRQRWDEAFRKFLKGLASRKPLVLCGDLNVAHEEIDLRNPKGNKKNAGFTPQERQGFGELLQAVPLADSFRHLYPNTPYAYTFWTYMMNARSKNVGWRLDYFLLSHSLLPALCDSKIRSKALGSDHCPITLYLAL
Sequence of Glutathione peroxidase 1 (Homo sapiens) (P07203 whole entry, looked up): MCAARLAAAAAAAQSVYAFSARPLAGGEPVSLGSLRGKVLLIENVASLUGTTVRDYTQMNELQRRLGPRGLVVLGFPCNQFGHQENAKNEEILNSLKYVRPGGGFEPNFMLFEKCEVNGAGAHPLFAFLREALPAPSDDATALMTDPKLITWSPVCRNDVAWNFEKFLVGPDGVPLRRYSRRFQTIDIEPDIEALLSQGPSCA
Sequence of ATP-dependent DNA helicase Q1 (Homo sapiens) (P46063 whole entry, looked up): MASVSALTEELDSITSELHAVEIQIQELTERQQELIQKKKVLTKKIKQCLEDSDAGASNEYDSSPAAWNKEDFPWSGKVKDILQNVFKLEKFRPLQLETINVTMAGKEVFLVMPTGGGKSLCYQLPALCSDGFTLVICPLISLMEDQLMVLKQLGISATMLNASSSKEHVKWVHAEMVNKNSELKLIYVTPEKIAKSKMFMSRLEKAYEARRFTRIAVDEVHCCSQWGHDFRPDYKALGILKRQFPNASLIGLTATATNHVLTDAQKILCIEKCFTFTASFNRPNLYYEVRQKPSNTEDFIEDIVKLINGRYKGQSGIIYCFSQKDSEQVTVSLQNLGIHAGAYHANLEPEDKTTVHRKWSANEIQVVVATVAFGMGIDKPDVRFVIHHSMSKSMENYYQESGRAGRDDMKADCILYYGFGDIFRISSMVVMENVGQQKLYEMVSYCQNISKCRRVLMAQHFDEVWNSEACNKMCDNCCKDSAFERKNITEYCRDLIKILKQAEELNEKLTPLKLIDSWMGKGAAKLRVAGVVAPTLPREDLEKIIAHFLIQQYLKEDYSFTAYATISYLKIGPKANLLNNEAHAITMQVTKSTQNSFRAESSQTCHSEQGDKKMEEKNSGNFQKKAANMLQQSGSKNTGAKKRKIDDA
Sequence of Transient receptor potential cation channel subfamily V member 1 (Homo sapiens) (Q8NER1 whole entry, looked up): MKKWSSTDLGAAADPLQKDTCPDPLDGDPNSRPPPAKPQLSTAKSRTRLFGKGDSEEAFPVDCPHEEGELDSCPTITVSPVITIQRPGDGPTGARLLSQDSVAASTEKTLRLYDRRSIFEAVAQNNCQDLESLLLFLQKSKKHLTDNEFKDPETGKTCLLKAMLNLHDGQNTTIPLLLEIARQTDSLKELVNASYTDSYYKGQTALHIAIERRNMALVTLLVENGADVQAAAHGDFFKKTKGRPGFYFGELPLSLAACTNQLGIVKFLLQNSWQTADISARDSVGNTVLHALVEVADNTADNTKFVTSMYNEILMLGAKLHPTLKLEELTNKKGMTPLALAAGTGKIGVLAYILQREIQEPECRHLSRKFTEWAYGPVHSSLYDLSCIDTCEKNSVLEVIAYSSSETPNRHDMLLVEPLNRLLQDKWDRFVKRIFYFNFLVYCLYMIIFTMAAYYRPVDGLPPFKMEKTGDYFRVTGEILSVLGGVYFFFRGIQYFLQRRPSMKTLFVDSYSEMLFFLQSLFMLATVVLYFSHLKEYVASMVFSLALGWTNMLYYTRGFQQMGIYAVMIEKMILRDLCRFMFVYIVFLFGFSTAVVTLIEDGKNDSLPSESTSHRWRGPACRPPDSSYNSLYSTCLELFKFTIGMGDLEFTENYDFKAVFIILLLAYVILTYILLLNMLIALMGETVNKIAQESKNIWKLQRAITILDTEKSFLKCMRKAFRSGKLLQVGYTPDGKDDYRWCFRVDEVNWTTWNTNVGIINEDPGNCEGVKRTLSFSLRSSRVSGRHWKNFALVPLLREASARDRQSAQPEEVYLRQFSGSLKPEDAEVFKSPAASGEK

For `Nc1nc2c(c(=O)[nH]1)N1CN(c3ccc(C(=O)N[C@@H](CCC(=O)O)C(=O)O)cc3)CC1CN2` (stereo partly specified), the Potency [1] was 0.833 µM (active), the Potency [2] was 0.742 µM (active) and the Potency [3] was “inactive”. The Potency [4] was “inactive”, the Z-AUC [5] was -1.54 (inactive) and the Z-AUC [5, 20] was -1.06. For the same compound, the Z-AUC ([5]; measured here: PEO4 Z-AUC) was -0.345 and the activity change, negative = inhibition [6] was -12% (inactive).

In the case of `CCCc1cc(C(=O)N[C@H](Cc2ccc(-c3cccc(OC(F)(F)F)c3)nc2)C(=O)N[C@@H]2CCNC2)sc1C`, the Potency [1] is reported as 6.61 µM (active), the Potency [2] is reported as 5.9 µM (active) and the Potency [3] is reported as “inactive”. The Z-AUC [5] was -0.805 (inactive), the Z-AUC [5, 20] was -0.801 and the Z-AUC ([5]; measured here: PEO4 Z-AUC) was -0.851. The Potency [6] was 35.2 µM (active).

In the case of `CCN(CC)CCNC(=O)c1c(C)[nH]c(/C=C2/C(=O)Nc3ccc(-c4csc(-c5ccccc5)n4)cc32)c1C`, the Potency [1] is reported as 7.42 µM (active), the Potency [2] is reported as 5.9 µM (active) and the Potency [3] is reported as “inactive”. For the same compound, the Potency [4] was “inactive”, the Z-AUC [5] was 0.984 (inactive) and the Z-AUC [5, 20] was 0.413. The Z-AUC ([5]; measured here: PEO4 Z-AUC) was -0.34 and the Potency [6] was 24.9 µM (active).

For `COC1CC(C(=O)c2ccc3c(N)ncc(-c4ccc(-c5cnn(C)c5)cc4)c3n2)C1` (stereo unspecified), the Potency [1] was 1.48 µM (active), the Potency [2] was 0.0417 µM (active) and the Potency [3] was “inactive”. The Potency [4] was “inactive”, the Z-AUC [5] was -1.33 (inactive) and the Z-AUC [5, 20] was -1.16. For the same compound, the Z-AUC ([5]; measured here: PEO4 Z-AUC) was -1.1 and the activity change, negative = inhibition [6] was 4.77% (inactive).

With `CC(=O)O[C@H]1C[C@@H]2CCC3C(CC[C@@]4(C)[C@H]3C[C@H]([N+]3(C)CCCCC3)[C@@H]4OC(C)=O)[C@@]2(C)C[C@@H]1[N+]1(C)CCCCC1` (stereo partly specified) the outcome [7] was “inactive”, the activity change, negative = inhibition [8] was 0.655% (inactive) and the max response [8, 21] was -31.8%. The max response [8, 22] was -31.3%, the Potency [9] was “inactive” and the Potency [10] was “inactive”. For the same compound, the outcome [11] was “inactive”, the Potency [12] was “inactive” and the Potency [13] was “inactive”. For the same compound, the outcome [14] was “inactive”, the Potency [15] was “inactive” and the Potency [16] was “inactive”. The outcome [17] was “inactive”, the outcome [18] was “inactive” and the outcome [19] was “inactive”.

With `Cn1cc(-c2ccc(-c3cncc(Cl)c3N3CCC4(CCNC4=O)CC3)cc2)cn1` the Potency [1] was 8.33 µM (active), the Potency [2] was 0.833 µM (active) and the Potency [3] was “inactive”. For the same compound, the Potency [4] was “inactive”, the Z-AUC [5] was -1.1 (inactive) and the Z-AUC [5, 20] was -0.614. The Z-AUC ([5]; measured here: PEO4 Z-AUC) was -1.18 and the activity change, negative = inhibition [6] was -3.23% (inactive).

With `O=C1NC(=O)[C@@H](c2c[nH]c3ccccc23)[C@H]1c1cn2c3c(cccc13)CCC2` the Potency [1] was 1.18 µM (active), the Potency [2] was 0.934 µM (active) and the Potency [3] was “inactive”. The Z-AUC [5] was -1.13 (inactive), the Z-AUC [5, 20] was -0.673 and the Z-AUC ([5]; measured here: PEO4 Z-AUC) was -0.711. The activity change, negative = inhibition [6] was -10.9% (inactive).

In the case of `COc1cc(C(N)=O)ccc1NC(=O)[C@@H]1N[C@@H](CC(C)(C)C)[C@@]2(C(=O)Nc3cc(Cl)ccc32)[C@H]1c1cccc(Cl)c1F`, the Potency [1] is reported as 0.235 µM (active), the Potency [2] is reported as 0.0934 µM (active) and the Potency [3] is reported as “inactive”. The Z-AUC [5] was -0.18 (inactive), the Z-AUC [5, 20] was -0.499 and the Z-AUC ([5]; measured here: PEO4 Z-AUC) was -0.498. For the same compound, the activity change, negative = inhibition [6] was -16.3% (inactive).

In the case of `NCCNC(=O)c1ccc(Cl)cc1`, the outcome [7] is reported as “inactive”, the activity change, negative = inhibition [8] is reported as -0.17% (inactive) and -0.521% (inactive) and the max response [8, 21] is reported as 0.461% and 25.8%. The max response [8, 22] was 1.39% and 22.5%, the Potency [9] was “inactive” and the Potency [10] was “inactive”. For the same compound, the outcome [11] was “inactive”, the Potency [12] was “inactive” and the Potency [13] was “inactive”. The outcome [14] was “inactive”, the Potency [15] was “inactive” and the Potency [16] was “inactive”. The outcome [17] was “inactive”, the outcome [18] was “inactive” and the outcome [19] was “inactive”.

For `CN1C2CCC1CC(NC(=O)c1nn(C)c3ccccc13)C2` (stereo unspecified), the outcome [7] was “inactive”, the Potency [9] was “inactive” and the Potency [10] was “inactive”. For the same compound, the outcome [11] was “inactive”, the Potency [12] was “inactive” and the Potency [13] was “inactive”. For the same compound, the outcome [14] was “inactive”, the Potency [15] was “inactive” and the Potency [16] was “inactive”. For the same compound, the outcome [17] was “inactive”, the outcome [18] was “inactive” and the outcome [19] was “inactive”.

For `CNC(=O)[C@H]1O[C@@H](n2cnc3c(NCc4ccc(N)cc4)ncnc32)[C@H](O)[C@H]1O`, the outcome [7] was “inactive”, the Potency [9] was “inactive” and the Potency [10] was “inactive”. The Potency [12] was “inactive”, the Potency [13] was “inactive” and the outcome [14] was “inactive”. The Potency [15] was “inactive”, the Potency [16] was “inactive” and the outcome [17] was “inactive”. For the same compound, the outcome [18] was “inactive” and the outcome [19] was “inactive”.
